HCV inhibitor – blocks hepatitis C virus | Huh7.5.1 HCVcc-Cre infection, luciferase reporter, 44 h | Potency, µM (top dose mostly 41.8 µM), for inactives: top-dose activity change, negative = inhibition, most hits filed as inhibitors | actives 3.4% (n = 340,000); active means well fitted inhibition curve with a large enough effect; inconclusive means small, poorly fitted or top-dose-only effect, or another doubt; inactive means no such curve, though single readings can be large or run the other way; further: potency means the concentration at half of the fitted maximal effect
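Whole-lifecycle infectious HCVcc-Cre system; cells 1,000/well, compound then virus (~0.5 moi) added 4 h after plating, 44 h culture. Luciferase read 15 sec following 15 min substrate incubation, room temp.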
HCMV antiviral – blocks human cytomegalovirus replication | actives 4.5% (n = 410,000) | activity change, negative = inhibition, % at 57.5 µM | HFF cells, HCMV-luciferase reporter, 72 h; hits give low values | AID 1259415; in the data active means activity change below about -60%; inconclusive means no clear call, values can overlap the other calls; inactive means above about -39%
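Cell-based, HFFs, 1000 cells/well, 16 h 37C; cpds in DMSO + HCMV-luc, MOI 1 PFU/cell; 72 h 37C; OneGlo luminescence after 5 min RT; norm. to buffer vs Salinomycin 10uM.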
Vaccinia Venus – vaccinia inhibition (Venus reporter); actives 0.46% (n = 330,000); Potency, µM (top dose mostly 36.5 µM), for the others: top-dose activity change, negative = inhibition, actives largely listed as inhibitors; Vaccinia virus Venus reporter expression, fluorescence; calls by dose curve; tested in A549 cells; further: potency means the concentration at half of the fitted maximal effect; nearly all actives have a fitted effect of over 30% in size
VACV mCherry inh – vaccinia inhibition (mCherry reporter); Potency, µM (doses to about 36.5 µM), without a hit: top-dose activity change, negative = inhibition, most hits filed as inhibitors; actives 0.63% (n = 310,000); Vaccinia virus mCherry reporter infection, fluorescence; calls by dose curve; tested in A549 cells; further: potency means the concentration at half of the fitted maximal effect; nearly all actives have a fitted effect of over 35% in size
MARV entry inh – inhibitors of Marburg virus binding or cell entry. Marburg virus pseudotyped entry inhibition, cell reporter. Potency, µM (top dose mostly 37.8 µM), inactives show top-dose activity change, negative = inhibition, usual class: inhibitors. actives 1.8% (n = 300,000). AID 540276; calls by dose curve; tested in HEK293 cells; further: potency means the concentration at half of the fitted maximal effect
LASV entry inh – Lassa virus entry inhibition | Lassa virus pseudotype entry inhibition, cell reporter | Potency, µM (doses to about 37.9 µM), for inactives: at the top dose activity change, negative = inhibition, most hits filed as inhibitors | AID 540256 | actives 1.2% (n = 300,000); calls by dose curve; tested in HEK293 cells; further: potency means the concentration at half of the fitted maximal effect; nearly all actives have a fitted effect of over 50% in size
* marks the source's active call; other numbers are inactive results; i = inactive; ? = inconclusive; . = not tested or not shown; ! = not active in a repeat; [ ] = another dose, or the depositor's remark. Hits are enriched below; roughly 7.8% of the tested compounds scored in any of these assays. On the % scale 0 is the no-effect control and ±100 the full control effect.

SMILES	HCV inhibitor	HCMV antiviral	Vaccinia Venus	VACV mCherry inh	MARV entry inh	LASV entry inh
c1ccc(Nc2nc(N3CCCCC3)nc(N3CCNCC3)n2)cc1	?	16.2	-16.1%	-8.1%	7.3µM*	?
Cc1csc(SCC(=O)Nc2sc3c(c2C#N)CCC3)n1	?	-3.1	-22.7%	.	?	-23.3%
Cc1ccccc1Cn1c2ccccc2c2cnn(CC(=O)NCCc3ccccc3)c(=O)c21	.	-96.3*	-14.8%	-21.6%	?	18.0%[46.1 µM]
CC1C/C(=C/c2ccccn2)C(=O)/C(=C/c2ccccn2)C1 (stereo not given)	2.24µM*	.	?	?	?	3.98µM*
CCOc1ccc(NC(=O)c2ccc3c(=O)n4c(nc3c2)CCCCC4)cc1	11.2µM*	-63.1*!	?	-4.6%	-2.2%[46.1 µM]	-2.3%[46.1 µM]
CN1CCC(OC(c2ccccc2)c2ccc(Cl)cc2)C1 (stereo not given)	?	-38.4	-14.7%	-17.2%	7.08µM*	?
Cc1cccc(N(C(=O)CNC(=O)c2ccco2)C(C(=O)NC2CCCCC2)c2cccnc2)c1 (stereo not given)	21.5%	-16.1	-6.6%	-5.4%	25.2%[46.1 µM]	-22.1%
O=C(Nc1ccccc1O)C(c1ccccc1)c1ccccc1	12.6µM*	?	-6.2%	-6.7%	?	-28.7%[46.1 µM]
CN1CN(c2ccccc2)C2(CCN(CCCSc3ccccc3NC(=O)/C=C/c3ccccc3)CC2)C1=O	35.5µM*	-66.2*	32.8%	?	?	?
COc1ccc(CNC(=O)Cn2c(=O)oc3cc(S(=O)(=O)N4CCCC4)ccc32)cc1	-21.3%	-34.1	-12.6%	-9.2%	?	?
COc1ccc(C2=NCC(C)n3nc4ccccc4c32)cc1 (stereo not given)	.	9.0	.	.	.	.
CCNC(=O)C(=O)Nc1ccc2c(c1)N(S(=O)(=O)c1cccs1)CCC2	4.5%	-5.4	?	-11.1%	?	?
CCOc1ccc(CCn2c(-c3ccco3)nc3ccccc3c2=O)cc1OCC	7.08µM*	-75.8*	.	.	2.31µM*	6.51µM*
O=[N+]([O-])c1ccc2cccnc2c1	.	-19.9	-1.4%	i	.	.
COc1ccc(OC)c(NC(=O)c2cccc(NC(=O)c3ccccc3)c2)c1	10µM*	?	-24.2%	1.3%	?	?
COc1ccc(C)cc1NC(=O)Nc1nnc(N2CCCCC2)s1	.	10.1	-20.7%	-7.7%	-12.2%[46.1 µM]	-12.1%[46.1 µM]
Cc1ccnc(SCC(=O)Nc2sc3c(c2C#N)CCCC3)n1	7.94µM*	-39.1	?	.	-27.3%	-17.4%
Cc1ccc(NC(=O)CCc2c(C)nc3nc(C)nn3c2C)c(Cl)c1	.	-12.2	1.9%	-3.6%	?	?
COc1ccc(/C=C/C(=O)N2CC(C)OC(C)C2)cc1OC (stereo not given)	1.9%	34.1	.	.	.	.
CCCCCCN(CCCCCC)c1ccc(/C=C/c2ccnc3ccccc23)cc1	.	.	37.2%	37.8%	.	.
COc1ccc(OC)c(CN2CCC(CO)(CCOc3ccccc3)CC2)c1	0.2%	51.6	-8.3%	i	?	0.8%[46.1 µM]
CCCNC(=O)C1(C)CCCN(C(=O)COc2ccc(C(C)(C)C)cc2)C1 (stereo not given)	.	3.9	-9.9%	-9.5%	.	.
Cc1ccc(Oc2ccccc2NC(=O)CSCC(=O)Nc2cc(C)on2)cc1	?	-74.9*	-17.3%	-1.3%	12.6µM*	?
CCSc1nc2cc(OC)c(OC)cc2c(=O)n1CC	5.01µM*	-21.1	-23.3%	?	0.3%	-21.7%
N#C/C(=C/c1ccc(Sc2nc3ccccc3[nH]2)o1)c1cccc(F)c1	?	-103.1*	.	.	-20.5%	0.5%
SMILES	HCV inhibitor	HCMV antiviral	Vaccinia Venus	VACV mCherry inh	MARV entry inh	LASV entry inh
CN(C)CCC(=O)N1c2ccccc2Sc2ccc(C(F)(F)F)cc21	?	-5.2	.	.	.	.
Cc1ccc(N2CCn3c2nc2c3c(=O)n(Cc3cccc(Cl)c3)c(=O)n2C)cc1C	.	-16.5	-18.1%	-22.8%	.	9.9%[46.1 µM]
Cc1nnc(NC(=O)CCS(=O)(=O)c2ccccc2)s1	-22.6%	119.7	-21.2%	?	-22.4%[46.1 µM]	?
Cc1cccc(-n2c(/C=C/c3cccc4ccccc34)nc3ccccc3c2=O)c1	.	?	-25.9%	-24.8%	.	15.9%[46.1 µM]
CN(N=Cc1ccc([N+](=O)[O-])cc1)c1ccccn1	.	-69.8*	-2.1%	-8.2%	.	.
Cc1ccc(C(=O)NC(=S)Nc2ccc(N3CCOCC3)cc2)cc1C	7.94µM*	-24.4	-13.7%	-24.4%	?	-20.9%
Nc1c(Cl)cc(C(=O)NC2CC2)cc1Cl	-1.7%	1.7	-16.4%	i	11.2µM*	0.0%[46.1 µM]
COc1ccccc1-c1cc(C(F)(F)F)nc(S(=O)(=O)CCCC(=O)N2CCOCC2)n1	?	-104.4*	?	?	11.2µM*!	12.6µM*
Cc1ncc2c(c1CNC(=O)c1cncs1)CCN(C(=O)c1cc(F)c(F)cc1F)C2	.	.	-24.6%	i	.	.
COc1ccc([N+](=O)[O-])c(S(=O)(=O)c2ccccc2)n1	?	-97.2*	11.2µM*	11.2µM*	?	7.08µM*
CCn1ccc2cc(S(=O)(=O)N3CCCN(C(=O)NCC(C)C)CC3)ccc21	.	8.9	9.7%	-9.0%	.	-16.6%[46.1 µM]
Cc1ccc(NC2=C(C(=O)c3ccccc3)N(C)S(=O)(=O)c3ccccc32)cc1	11.2µM*	?	-25.3%	?	?	-28.7%
O=C1c2[nH]nc(-c3ccccc3O)c2C(c2cccc(Cl)c2)N1Cc1ccco1 (stereo not given)	12.6µM*	13.6	.	.	13µM*	?
NS(=O)(=O)c1ccc(CCNc2ccn3nc(-c4cccc(C(F)(F)F)c4)cc3n2)cc1	.	-28.5	?	8.91µM*	.	.
COc1cccc(NC(=O)Cn2nc(C)c3c(C)n(-c4ccccc4)nc3c2=O)c1	.	?	-13.8%	-13.9%	.	24.2%[46.1 µM]
CCCCOCC1CN(CCCC)S(=O)(=O)c2c(Oc3ccc(C(C)C)cc3)cccc2O1 (stereo not given)	.	-4.9	.	.	.	?
COc1c(CC=C(C)C)c(O)cc2oc(=O)c3c4ccc(O)cc4oc3c12	3.98µM*	.	0.4%	-6.2%	.	.
O=C(CCc1ccccc1)NNC(=O)c1ccccn1	?	-75.5*	.	.	.	.
O=C(c1ccc(Cl)cc1)c1cn(Cc2ccccc2)c2cc3c(cc2c1=O)OCCO3	.	-63.5*	?	?	?	?
COc1cc(/C=C(\C#N)c2nc3ccccc3[nH]2)ccc1OCc1ccc(F)cc1	.	-77.6*	-21.7%	-13.0%	?	-5.8%[46.1 µM]
COc1ccccc1-c1nc2n(n1)C(c1ccccc1Cl)C(C(=O)Nc1cccnc1)=C(C)N2 (stereo not given)	.	10.8	-4.0%	-4.1%	-20.2%[46.1 µM]	-12.2%[46.1 µM]
Cc1cc(C)cc(Cn2c(C)c(C(=O)N(C)Cc3ccc(F)cc3)sc2=O)c1	.	-15.2	0.7%	26.8%	.	.
COc1ccc(-n2c(=S)[nH]c3cc(C(=O)Nc4cc(C(N)=O)ccc4OC)ccc3c2=O)c(OC)c1	10.5%	-35.6	2.5%	-6.4%	6.2%[46.1 µM]	2.3%

Screening data (PubChem BioAssay)
